For assay [1], the target named is Nuclear receptor subfamily 1 group I member 3 (Homo sapiens) (UniProt Q14994). The assay is described as follows: ATG_CAR_TRANS: Attagene TRANS-FACTORIAL HepG2 Assay for human Constitutive Androstane Receptor (CAR) (AID 2282969).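 Further: activators raise reporter mRNA above DMSO so AC50 marks induction.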 The settings on record: HepG2 Attagene TRANS-FACTORIAL CAR reporter. A digest of the protocol: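 Readout is reporter mRNA induction, quantified by fluorescent primer extension and capillary electrophoresis after RT-PCR. Cells were HepG2 transiently carrying chimeric NR-Gal4 constructs with GAL4-UAS reporters, treated for 24 h; activity scored upward from DMSO.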
Nuclear receptor subfamily 1 group I member 3 (Homo sapiens), sequence (Q14994 whole entry, looked up, the tested form may be a part): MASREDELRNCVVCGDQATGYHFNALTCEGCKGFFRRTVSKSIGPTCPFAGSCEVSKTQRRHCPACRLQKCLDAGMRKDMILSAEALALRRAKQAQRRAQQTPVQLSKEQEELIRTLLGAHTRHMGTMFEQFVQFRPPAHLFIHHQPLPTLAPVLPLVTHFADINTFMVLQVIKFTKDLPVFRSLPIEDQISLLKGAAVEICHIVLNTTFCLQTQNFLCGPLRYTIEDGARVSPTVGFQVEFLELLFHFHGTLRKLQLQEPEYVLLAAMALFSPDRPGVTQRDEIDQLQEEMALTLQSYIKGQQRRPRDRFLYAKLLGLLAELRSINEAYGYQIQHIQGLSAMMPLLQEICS

The target of assay [2] is Estrogen receptor (Homo sapiens) (UniProt P03372). In words: ATG_ERa_TRANS: Attagene TRANS-FACTORIAL HepG2 Assay for human Estrogen Receptor alpha (ERa) (AID 2282970). The settings on record: HepG2 Attagene TRANS ERa GAL4 reporter, mRNA. A digest of the protocol:
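HepG2 cells transiently transfected with multiplexed GAL4-UAS reporter units; ERa activity read via exogenous chimeric NR-Gal4 protein. After 24 hour compound exposure, reporter mRNA measured by RT-PCR with 6-FAM labelling and capillary electrophoresis; gain-of-signal fitted relative to DMSO.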

Assay [3] deals with X-box-binding protein 1 (Homo sapiens) (UniProt P17861). The assay is described as follows: ATG_Xbp1_CIS: Attagene CIS-FACTORIAL HepG2 Assay for human X-box Binding Protein 1 (XBP1) (AID 2282972; active means hit-call score of the fitted dose curve at least 0.9, where 1 is the maximum; inactive means score below 0.9). The settings on record: HepG2 XBP1 cis-element reporter, Attagene multiplex; actives raise or lower the signal. A digest of the protocol:
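HepG2 cells transiently transfected with multiple cis-element reporter units report endogenous TF activity; 24 h exposure, then reporter mRNA measured by RT-PCR, 6-FAM labelling, HpaI digestion and capillary electrophoresis. Bidirectional fitting versus DMSO.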

Assay [4] concerns the target Androgen receptor (Homo sapiens) (UniProt P10275). In words: ATG_AR_TRANS: Attagene TRANS-FACTORIAL HepG2 Assay for human Androgen Receptor (AR) (AID 2282973). The settings on record: HepG2 Attagene TRANS-FACTORIAL AR reporter transcription. The essentials:
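HepG2 cells transiently transfected with multiplexed GAL4-UAS reporter units and chimeric NR-Gal4 fusion; 24 h compound exposure. Reporter mRNA measured by RT-PCR, 6-FAM labelling, HpaI digestion and capillary electrophoresis; gain-of-signal fitted relative to DMSO baseline.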

A short description of assay [5]: ATG_M_19_TRANS: Attagene TRANS-FACTORIAL HepG2 Assay for M19 Transcription Factor (Internal Marker) (AID 2282974). The settings on record: HepG2 Attagene TRANS-FACTORIAL M19 internal marker reporter. A digest of the protocol:
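Fluorescence of 6-FAM-labelled reporter cDNA fragments, separated by capillary electrophoresis, served as the readout. These derived from HepG2 cells carrying transfected GAL4-UAS reporter units after 24 h dosing, with DMSO as negative control.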

Assay [6] can be described thus: ATG_GAL4_TRANS: Attagene TRANS-FACTORIAL HepG2 Assay for GAL4 (Internal Marker) (AID 2282976). The settings on record: HepG2 Attagene TRANS GAL4 internal marker reporter. A digest of the protocol:
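HepG2 cells transiently transfected with multiplexed GAL4-UAS reporter constructs were dosed for 24 h. Reporter mRNA was measured by RT-PCR, 6-FAM primer extension, HpaI digestion and capillary electrophoresis, and gain of signal was fitted relative to DMSO.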

The target of assay [7] is Estrogen-related receptor gamma (Homo sapiens) (UniProt P62508). The assay is described as follows: ATG_ERRg_TRANS: Attagene TRANS-FACTORIAL HepG2 Assay for human Estrogen-Related Receptor gamma (ERRg) (AID 2282977).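 Further: hits increase reporter signal over DMSO so potencies reflect activators.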 The settings on record: HepG2 Attagene TRANS reporter, ERRg transactivation. A digest of the protocol: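 HepG2 cells transiently transfected with multiplexed GAL4-UAS reporter units driven by chimeric NR-Gal4 proteins; 24 h exposure. Reporter mRNA quantified by RT-PCR, fluorescent labelling, HpaI digestion and capillary electrophoresis; gain of signal vs DMSO.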
Estrogen-related receptor gamma (Homo sapiens), sequence (P62508 whole entry, looked up, the tested form may be a part): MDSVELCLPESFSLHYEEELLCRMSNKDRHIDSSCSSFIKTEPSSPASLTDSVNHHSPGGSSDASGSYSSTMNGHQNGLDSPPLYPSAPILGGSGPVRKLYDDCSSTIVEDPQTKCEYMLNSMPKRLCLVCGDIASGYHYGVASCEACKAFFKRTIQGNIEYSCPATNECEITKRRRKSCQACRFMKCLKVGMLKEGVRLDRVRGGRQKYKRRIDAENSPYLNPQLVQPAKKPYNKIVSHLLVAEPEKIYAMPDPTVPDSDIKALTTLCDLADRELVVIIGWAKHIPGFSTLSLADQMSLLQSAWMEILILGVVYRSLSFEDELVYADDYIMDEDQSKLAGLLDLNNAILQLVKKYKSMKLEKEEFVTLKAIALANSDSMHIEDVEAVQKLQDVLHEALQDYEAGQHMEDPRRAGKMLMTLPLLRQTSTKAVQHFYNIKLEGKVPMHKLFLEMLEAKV

The target in assay [8] is Hepatocyte nuclear factor 4-alpha (Homo sapiens) (UniProt P41235). In words: ATG_HNF4a_TRANS: Attagene TRANS-FACTORIAL HepG2 Assay for human Hepatocyte Nuclear Factor 4 alpha (HNF4a) (AID 2282982). The settings on record: HepG2 HNF4a transactivation reporter, mRNA readout. A digest of the protocol: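 Readout is fluorescent reporter-transcript fragments resolved by capillary electrophoresis after RT-PCR from HepG2 cells dosed for 24 h. Cells carried transfected GAL4-UAS reporter constructs measuring exogenous NR-GAL4 chimera activity; DMSO served as baseline.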

A short description of assay [9]: ATG_M_06_TRANS: Attagene TRANS-FACTORIAL HepG2 Assay for M06 Transcription Factor (Internal Marker) (AID 2282983). The settings on record: HepG2 Attagene TRANS M06 internal marker reporter. A digest of the protocol:
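HepG2 cells transiently transfected with multiplexed GAL4-UAS reporter transcription units; after 24 h compound exposure, reporter mRNA measured by RT-PCR, FAM-labelled primer extension, HpaI digestion and capillary electrophoresis. Gain-of-signal fitted versus DMSO baseline; background control readout.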

Assay [10] is described as follows: ATG_M_32_TRANS: Attagene TRANS-FACTORIAL HepG2 Assay for M32 Transcription Factor (Internal Marker) (AID 2282984). The settings on record: HepG2 Attagene TRANS M32 internal marker reporter. The essentials:
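Measures reporter mRNA induction in human HepG2 liver cells after 24 h chemical treatment. Transcripts from transiently transfected GAL4-UAS reporter units are amplified, fluorescently labelled and sized by capillary electrophoresis; gain of signal relative to DMSO.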

Assay [11] deals with Nuclear receptor subfamily 4 group A member 2 (Homo sapiens) (UniProt P43354). In words: ATG_NURR1_TRANS: Attagene TRANS-FACTORIAL HepG2 Assay for human Nuclear Receptor Related Protein 1 (NURR1) (AID 2282985). The settings on record: HepG2 Attagene TRANS reporter, mRNA readout. The essentials: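 Transient transfection of HepG2, human liver cells, with multiple GAL4-UAS reporter transcription units. Cells dosed 24 h, RNA isolated, reverse-transcribed, PCR-amplified, FAM-labelled, HpaI-digested, sized by capillary electrophoresis. DMSO served as negative control.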
Nuclear receptor subfamily 4 group A member 2 (Homo sapiens), sequence (P43354 whole entry, looked up, the tested form may be a part): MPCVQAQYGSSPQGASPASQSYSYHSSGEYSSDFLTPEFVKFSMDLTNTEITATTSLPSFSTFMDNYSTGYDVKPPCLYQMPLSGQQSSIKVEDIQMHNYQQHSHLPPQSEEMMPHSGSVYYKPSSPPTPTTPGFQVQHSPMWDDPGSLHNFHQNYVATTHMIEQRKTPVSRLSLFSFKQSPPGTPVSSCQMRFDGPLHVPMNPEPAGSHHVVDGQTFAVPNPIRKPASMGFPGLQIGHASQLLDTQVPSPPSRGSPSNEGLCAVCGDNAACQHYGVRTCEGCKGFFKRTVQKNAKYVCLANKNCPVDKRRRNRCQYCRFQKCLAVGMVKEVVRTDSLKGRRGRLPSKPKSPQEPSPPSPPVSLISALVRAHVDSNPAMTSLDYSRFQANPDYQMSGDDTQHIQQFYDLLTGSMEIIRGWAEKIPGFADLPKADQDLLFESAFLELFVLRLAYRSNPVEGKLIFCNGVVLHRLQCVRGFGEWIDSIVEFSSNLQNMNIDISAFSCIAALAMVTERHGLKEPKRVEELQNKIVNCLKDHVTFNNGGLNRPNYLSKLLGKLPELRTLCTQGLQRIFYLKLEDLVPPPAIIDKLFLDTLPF

The target of assay [12] is Transcriptional activator Myb (Homo sapiens) (UniProt P10242). The assay is described as follows: ATG_Myb_CIS: Attagene CIS-FACTORIAL HepG2 Assay for human Myeloblastosis (Myb) Proto-Oncogene Transcription Factor (AID 2282986; active means hit-call score of the fitted dose curve at least 0.9, where 1 is the maximum; inactive means score below 0.9). The settings on record: HepG2 Attagene CIS-FACTORIAL Myb reporter transcription; actives raise or lower the signal. The essentials: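 Reporter transcript levels, quantified by fluorescent RT-PCR and capillary electrophoresis, serve as the read-out. Transfected HepG2 cells carrying cis-promoter reporter units are dosed for 24 hours, and curves are fitted bidirectionally against DMSO controls.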
Transcriptional activator Myb (Homo sapiens), sequence (P10242 whole entry, looked up): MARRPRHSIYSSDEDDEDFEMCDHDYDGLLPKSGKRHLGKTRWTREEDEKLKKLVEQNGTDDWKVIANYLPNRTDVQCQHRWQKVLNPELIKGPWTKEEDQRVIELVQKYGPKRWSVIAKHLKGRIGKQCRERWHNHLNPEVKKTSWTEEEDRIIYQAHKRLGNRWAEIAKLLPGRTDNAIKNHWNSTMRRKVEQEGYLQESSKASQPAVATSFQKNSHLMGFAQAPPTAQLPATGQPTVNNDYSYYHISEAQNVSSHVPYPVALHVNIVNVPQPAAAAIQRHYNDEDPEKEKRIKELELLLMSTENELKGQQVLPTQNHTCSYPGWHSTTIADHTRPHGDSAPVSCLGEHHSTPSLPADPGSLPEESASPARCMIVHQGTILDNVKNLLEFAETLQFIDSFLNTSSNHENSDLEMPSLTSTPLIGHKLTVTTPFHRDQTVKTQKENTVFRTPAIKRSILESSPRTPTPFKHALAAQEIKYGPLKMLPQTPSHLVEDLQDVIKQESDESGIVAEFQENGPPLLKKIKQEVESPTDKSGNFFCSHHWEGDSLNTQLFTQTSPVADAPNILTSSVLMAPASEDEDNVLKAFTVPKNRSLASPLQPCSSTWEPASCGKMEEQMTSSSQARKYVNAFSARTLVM

Assay [13] addresses Nuclear respiratory factor 1 (Homo sapiens) (UniProt Q16656). In words: ATG_NRF1_CIS: Attagene CIS-FACTORIAL HepG2 Assay for human Nuclear Respiratory Factor 1 (NRF1) Orphan Gene (AID 2282987; active means hit-call score of the fitted dose curve at least 0.9, where 1 is the maximum; inactive means score below 0.9). The settings on record: HepG2 NRF1 cis-element reporter, Attagene multiplex; actives raise or lower the signal. A digest of the protocol: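 Multiplexed cis-reporter assay, HepG2 cells, 24 h treatment. Total RNA → oligo(dT) RT → PCR with reporter-specific primers → 6-FAM primer extension → HpaI cut → CE. Bidirectional fit vs DMSO.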

Assay [14] in a line: ATG_NFI_CIS: Attagene CIS-FACTORIAL HepG2 Assay for human Nuclear Factor I (NFI) (AID 2282989; active means hit-call score of the fitted dose curve at least 0.9, where 1 is the maximum; inactive means score below 0.9). The settings on record: HepG2 cis-regulatory reporter, NFI response element transcription; actives raise or lower the signal. A digest of the protocol:
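Reporter transcripts were measured by RT-PCR with fluorescent primer extension and capillary electrophoresis 24 h post-treatment. HepG2 cells carried transiently transfected cis-regulated reporter constructs reporting endogenous factor activity; gain or loss fitted against DMSO baseline.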

Assay [15] concerns the target Myc proto-oncogene protein (Homo sapiens) (UniProt P01106). In words: ATG_Myc_CIS: Attagene CIS-FACTORIAL HepG2 Assay for human Myelocytomatosis (Myc) Proto-Oncogene Transcription Factor (AID 2282990; active means hit-call score of the fitted dose curve at least 0.9, where 1 is the maximum; inactive means score below 0.9). The settings on record: HepG2, Attagene cis-reporter transcription factor activity; actives raise or lower the signal. The essentials:
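HepG2, transient MRTU transfection (cis promoters, endogenous TFs); 24 h dosing; TriZol RNA → oligo(dT) RT → PCR → 6-FAM primer extension → HpaI cut → CE. Bidirectional fit vs DMSO.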

Assay [16] addresses Bile acid receptor (Homo sapiens) (UniProt Q96RI1). The assay is described as follows: ATG_FXR_TRANS: Attagene TRANS-FACTORIAL HepG2 Assay for Farnesoid X Receptor (FXR) (AID 2282979).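 Further: hits raise reporter mRNA above DMSO so AC50 marks FXR activation.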 The settings on record: HepG2 Attagene TRANS FXR-GAL4 reporter transcription. The essentials:
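HepG2 cells transiently transfected with reporter constructs in which a chimeric FXR-GAL4 protein drives a GAL4-UAS reporter; 24 h compound exposure. Reporter mRNA measured by RT-PCR, FAM labelling, HpaI digestion and capillary electrophoresis; gain-of-signal versus DMSO.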

Assay [17] deals with Oxysterols receptor LXR-alpha (Homo sapiens) (UniProt Q13133). The assay is described as follows: ATG_LXRa_TRANS: Attagene TRANS-FACTORIAL HepG2 Assay for human Liver X Receptor alpha (LXRa) (AID 2282980). The settings on record: HepG2 Attagene TRANS reporter, LXRa transactivation. A digest of the protocol:
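HepG2 cells were transiently transfected with multiplexed reporter units driven by chimeric LXRa–GAL4 fusion proteins, then dosed for 24 h. Reporter mRNA was quantified by RT-PCR, fluorescent labelling and capillary electrophoresis; gain of signal fitted against DMSO baseline.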

For assay [18], the target named is Oxysterols receptor LXR-beta (Homo sapiens) (UniProt P55055). In words: ATG_LXRb_TRANS: Attagene TRANS-FACTORIAL HepG2 Assay for human Liver X Receptor beta (LXRb) (AID 2282981). The settings on record: HepG2 Attagene TRANS GAL4-LXRb reporter, mRNA. The essentials:
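Transient transfection HepG2 (multiplexed RTUs, GAL4-UAS); NR-Gal4 chimera; 24 h exposure; RNA → RT-PCR → 6-FAM primer extension → HpaI → CE; increase vs DMSO.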

Assay [19] concerns the target Glucocorticoid receptor (Homo sapiens) (UniProt P04150). In words: ATG_GR_TRANS: Attagene TRANS-FACTORIAL HepG2 Assay for human Glucocorticoid Receptor (GR) (AID 2282978).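 Further: activators score as hits since higher reporter transcript over DMSO is fitted.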 The settings on record: HepG2 Attagene TRANS GR reporter, mRNA transcription. The essentials: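 Fluorescent capillary-electrophoresis quantitation of reporter mRNA is the readout, taken 24 h after dosing human HepG2 cells carrying transiently transfected GAL4-UAS reporter units activated by chimeric NR-GAL4 fusions; activity scored as induction over DMSO.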

Results filed as inconclusive are left out. Calls of active or inactive are those of the source. How the source made its calls, unless noted: active means hit-call score of the fitted dose curve at least 0.9, where 1 is the maximum; inconclusive means response in the unintended direction; inactive means score below 0.9.

Nuclear respiratory factor 1 (Homo sapiens), sequence (Q16656 whole entry, looked up): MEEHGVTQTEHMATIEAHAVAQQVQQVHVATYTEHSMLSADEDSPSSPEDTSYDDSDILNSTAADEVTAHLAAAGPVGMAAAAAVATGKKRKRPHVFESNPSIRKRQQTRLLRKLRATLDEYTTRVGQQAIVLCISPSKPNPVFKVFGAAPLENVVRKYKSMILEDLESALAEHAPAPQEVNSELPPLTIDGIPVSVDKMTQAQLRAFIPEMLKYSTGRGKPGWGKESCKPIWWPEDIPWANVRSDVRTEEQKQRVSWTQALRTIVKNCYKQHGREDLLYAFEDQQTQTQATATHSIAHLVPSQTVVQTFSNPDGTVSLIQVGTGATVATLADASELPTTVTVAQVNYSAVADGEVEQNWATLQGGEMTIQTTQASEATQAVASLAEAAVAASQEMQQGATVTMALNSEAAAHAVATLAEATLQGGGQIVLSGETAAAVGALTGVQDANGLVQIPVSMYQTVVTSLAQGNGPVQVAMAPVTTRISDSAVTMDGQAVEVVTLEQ
Androgen receptor (Homo sapiens), sequence (P10275 whole entry, looked up, the tested form may be a part): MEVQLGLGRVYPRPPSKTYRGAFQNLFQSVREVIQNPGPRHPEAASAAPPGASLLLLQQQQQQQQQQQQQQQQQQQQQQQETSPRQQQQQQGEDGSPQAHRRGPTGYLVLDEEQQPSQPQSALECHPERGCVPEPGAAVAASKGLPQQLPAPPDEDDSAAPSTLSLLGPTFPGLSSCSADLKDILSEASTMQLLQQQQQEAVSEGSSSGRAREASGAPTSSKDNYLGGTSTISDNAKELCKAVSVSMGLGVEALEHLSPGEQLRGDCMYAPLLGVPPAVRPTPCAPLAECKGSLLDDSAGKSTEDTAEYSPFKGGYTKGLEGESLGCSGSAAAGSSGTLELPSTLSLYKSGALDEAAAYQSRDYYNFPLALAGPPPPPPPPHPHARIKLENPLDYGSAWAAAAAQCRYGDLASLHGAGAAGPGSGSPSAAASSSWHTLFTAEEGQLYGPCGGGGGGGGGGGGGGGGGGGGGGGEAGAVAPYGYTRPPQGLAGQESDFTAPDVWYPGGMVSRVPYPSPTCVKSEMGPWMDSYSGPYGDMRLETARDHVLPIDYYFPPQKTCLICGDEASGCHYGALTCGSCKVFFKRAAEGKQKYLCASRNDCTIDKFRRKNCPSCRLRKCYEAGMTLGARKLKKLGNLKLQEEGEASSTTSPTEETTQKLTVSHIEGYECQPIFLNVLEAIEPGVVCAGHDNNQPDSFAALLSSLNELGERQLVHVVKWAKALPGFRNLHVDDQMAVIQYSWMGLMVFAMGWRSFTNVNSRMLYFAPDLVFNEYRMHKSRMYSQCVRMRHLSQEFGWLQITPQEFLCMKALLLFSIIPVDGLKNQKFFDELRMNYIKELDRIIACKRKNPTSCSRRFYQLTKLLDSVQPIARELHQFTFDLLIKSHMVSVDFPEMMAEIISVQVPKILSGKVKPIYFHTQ
X-box-binding protein 1 (Homo sapiens), sequence (P17861 whole entry, looked up): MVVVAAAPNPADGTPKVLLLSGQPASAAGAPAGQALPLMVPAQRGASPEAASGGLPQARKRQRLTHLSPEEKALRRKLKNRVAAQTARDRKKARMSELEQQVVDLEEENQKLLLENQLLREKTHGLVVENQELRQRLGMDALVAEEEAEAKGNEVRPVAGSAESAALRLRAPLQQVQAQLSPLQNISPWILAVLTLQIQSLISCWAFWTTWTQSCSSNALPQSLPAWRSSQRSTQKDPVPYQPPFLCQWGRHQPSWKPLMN
Estrogen receptor (Homo sapiens), sequence (P03372 whole entry, looked up, the tested form may be a part): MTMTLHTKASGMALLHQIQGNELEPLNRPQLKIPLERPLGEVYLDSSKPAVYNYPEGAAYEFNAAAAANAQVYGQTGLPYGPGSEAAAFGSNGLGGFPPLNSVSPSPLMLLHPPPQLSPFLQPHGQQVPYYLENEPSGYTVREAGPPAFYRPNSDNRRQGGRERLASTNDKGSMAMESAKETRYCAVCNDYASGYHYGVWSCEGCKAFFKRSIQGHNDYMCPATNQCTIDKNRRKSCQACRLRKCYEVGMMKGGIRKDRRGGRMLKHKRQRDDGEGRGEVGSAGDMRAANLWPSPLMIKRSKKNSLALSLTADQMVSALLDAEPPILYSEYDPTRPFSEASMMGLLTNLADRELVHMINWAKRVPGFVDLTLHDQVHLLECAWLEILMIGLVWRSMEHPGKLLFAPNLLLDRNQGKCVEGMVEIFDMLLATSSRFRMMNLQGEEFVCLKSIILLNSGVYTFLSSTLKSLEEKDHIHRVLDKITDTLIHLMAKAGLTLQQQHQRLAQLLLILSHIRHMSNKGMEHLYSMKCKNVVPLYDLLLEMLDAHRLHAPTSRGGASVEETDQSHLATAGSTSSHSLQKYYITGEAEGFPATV
Myc proto-oncogene protein (Homo sapiens), sequence (P01106 whole entry, looked up): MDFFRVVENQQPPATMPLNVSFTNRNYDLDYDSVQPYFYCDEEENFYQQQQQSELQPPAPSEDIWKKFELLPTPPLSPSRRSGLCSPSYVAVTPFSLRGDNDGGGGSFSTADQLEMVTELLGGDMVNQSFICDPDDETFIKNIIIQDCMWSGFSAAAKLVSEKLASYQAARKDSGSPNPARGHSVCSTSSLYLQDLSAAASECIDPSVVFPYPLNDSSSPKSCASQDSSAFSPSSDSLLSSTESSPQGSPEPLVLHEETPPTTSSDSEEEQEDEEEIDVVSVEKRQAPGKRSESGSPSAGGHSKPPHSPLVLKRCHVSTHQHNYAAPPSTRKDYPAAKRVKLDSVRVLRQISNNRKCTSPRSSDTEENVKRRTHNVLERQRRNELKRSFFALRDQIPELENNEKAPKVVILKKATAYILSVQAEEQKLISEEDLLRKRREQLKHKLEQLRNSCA

As for `CCC(C)(C#N)N=NC(C)(C#N)CC` (configuration not stated), the compound was classed as inactive in assay [1], in assay [2], in assay [3], in assay [4], in [5] and in assay [6]. Further, the result in assay [7], in [8], in assay [9], in [10], in assay [11] and in [12] was inactive. Moreover, the result in assay [13], in [14] and in assay [15] was inactive.
In the case of `O=C1C=CC(=O)c2ccccc21`, the call in assay [1], in [3], in assay [4], in assay [7], in assay [16] and in [17] was inactive. Moreover, the result in assay [18], in [9], in [10], in assay [11], in assay [12] and in [13] was inactive. The call in assay [14] and in assay [15] was inactive. Further, the AC50 (in general, the concentration giving half of the maximal activity seen) in [2] was 11.1 µM (active).
For the compound `Cc1c([N+](=O)[O-])c(C)c([N+](=O)[O-])c(C(C)(C)C)c1[N+](=O)[O-]`, the result in assay [1], in assay [5], in [7], in assay [9], in [12] and in assay [13] was inactive. The outcome in [14] and in assay [15] was inactive. Moreover, the values for the AC50 in [2], in assay [3] and in assay [11] were 7.73 µM (active), 100 µM (active) and 11.3 µM (active), respectively.
On to `CCOP(=S)(OCC)SCS(=O)(=O)C(C)(C)C`, for which the compound was called inactive in assay [1], in [2], in assay [3], in assay [4], in [6] and in assay [19]. Also, the compound was classed as inactive in [16], in assay [9], in assay [10], in assay [11], in assay [12] and in assay [13]. Further, the call in [14] and in assay [15] was inactive. Further, the AC50 in [17] was 34.1 µM (active); in assay [18], 53.5 µM (active).

The record behind these values is PubChem BioAssay (EPA / NIEHS).
